# Measurements: paper PMC4053984, “DNA binding specificities of the long zinc-finger recombination protein PRDM9”
# Target: PRDM9Cst (Mus musculus (CAST/EiJ))
# Assay: competition EMSA; competition against biotin-labeled 75-bp Hlx1 B6 oligo; 10 mM Tris pH 7.5, 50 mM KCl, 1 mM DTT, 50 ng/ul poly(dI/dC), 0.05% NP-40, crude E. coli extract 3 ul in 20 ul; 1 h with unlabeled competitor, then 4 h with biotin-labeled 75-bp Hlx1; temperature not stated; high values mean tight binding
# Details: tags: N-terminal His tag (pBAD/HisB); dsDNA, one strand shown
# PRDM9Cst (Mus musculus (CAST/EiJ)), sequence (chain, as listed by the source): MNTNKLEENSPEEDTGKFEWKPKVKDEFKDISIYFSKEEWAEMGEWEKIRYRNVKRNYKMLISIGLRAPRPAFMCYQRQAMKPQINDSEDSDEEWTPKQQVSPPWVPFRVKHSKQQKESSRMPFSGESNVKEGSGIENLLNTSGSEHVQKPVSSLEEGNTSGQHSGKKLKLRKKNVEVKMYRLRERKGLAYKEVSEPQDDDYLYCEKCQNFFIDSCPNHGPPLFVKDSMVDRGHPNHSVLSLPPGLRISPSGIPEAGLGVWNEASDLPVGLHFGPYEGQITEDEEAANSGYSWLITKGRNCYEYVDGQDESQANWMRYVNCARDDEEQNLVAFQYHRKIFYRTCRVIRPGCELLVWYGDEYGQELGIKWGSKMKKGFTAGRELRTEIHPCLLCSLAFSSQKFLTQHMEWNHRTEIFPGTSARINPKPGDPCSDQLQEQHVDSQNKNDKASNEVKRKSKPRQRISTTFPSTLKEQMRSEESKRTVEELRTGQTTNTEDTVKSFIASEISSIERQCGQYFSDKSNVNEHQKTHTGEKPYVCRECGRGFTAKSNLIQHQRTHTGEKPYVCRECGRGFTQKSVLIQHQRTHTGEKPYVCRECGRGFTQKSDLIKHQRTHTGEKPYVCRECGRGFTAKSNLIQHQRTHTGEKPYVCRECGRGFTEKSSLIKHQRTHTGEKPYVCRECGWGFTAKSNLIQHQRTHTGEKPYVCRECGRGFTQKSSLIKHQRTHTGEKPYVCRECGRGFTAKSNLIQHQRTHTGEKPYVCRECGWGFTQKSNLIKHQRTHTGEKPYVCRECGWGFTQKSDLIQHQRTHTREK
row,Sequence,binding signal
1,ATAGTTTGCAGACTTGGACCCTGCCCTTTCTTT,"-0.3 Bmut (0 = wild type, -1 = scrambled)"
2,ATAGAGTGCAGACTTGGACCCTGCCCTTTCTTT,"0 Bmut (0 = wild type, -1 = scrambled)"
3,ATAGTGTGCAGACTTGCACCCTGCCCTTTCTTT,"-0.2 Bmut (0 = wild type, -1 = scrambled)"
4,TTAGTGTGCAGACTTGGACCCTGCCCTTTCTTT,"0 Bmut (0 = wild type, -1 = scrambled)"
5,ATAGTGTGCAGACTTGGACCCGGCCCTTTCTTT,"-0.5 Bmut (0 = wild type, -1 = scrambled)"
6,ATGGTGTGCAGACTTGGACCCTGCCCTTTCTTT,"0 Bmut (0 = wild type, -1 = scrambled)"
7,ATAGCGTGCAGACTTGGACCCTGCCCTTTCTTT,"-0.5 Bmut (0 = wild type, -1 = scrambled)"
8,ATACTGTGCAGACTTGGACCCTGCCCTTTCTTT,"-0.1 Bmut (0 = wild type, -1 = scrambled)"
9,ATAGTGTGCAGACTTGGACCCTGCCGTTTCTTT,"0.04 Bmut (0 = wild type, -1 = scrambled)"
10,ATAGTGAGCAGACTTGGACCCTGCCCTTTCTTT,"-0.3 Bmut (0 = wild type, -1 = scrambled)"
11,ATAGTGTGGAGACTTGGACCCTGCCCTTTCTTT,"0.1 Bmut (0 = wild type, -1 = scrambled)"
12,ATAGTGTGCAGACTTCGACCCTGCCCTTTCTTT,"-0.2 Bmut (0 = wild type, -1 = scrambled)"
13,ATAGTGTGCAGGCTTGGACCCTGCCCTTTCTTT,"-0.1 Bmut (0 = wild type, -1 = scrambled)"
14,ATAGTGTGCAGACTTGGAGCCTGCCCTTTCTTT,"-0.5 Bmut (0 = wild type, -1 = scrambled)"
15,ATAGTGTGCAGACTTGGACCATGCCCTTTCTTT,"0.07 Bmut (0 = wild type, -1 = scrambled)"
16,ATAGTGTCCAGACTTGGACCCTGCCCTTTCTTT,"-0.1 Bmut (0 = wild type, -1 = scrambled)"

row,Sequence,binding signal
1,ATAGTGTGCAGACTTGGACCCTGCCCTTTCTGT,"0.09 Bmut (0 = wild type, -1 = scrambled)"
2,ATAGTGTGCAGACTTGGACCCTGCCCTTTCGTT,"0.12 Bmut (0 = wild type, -1 = scrambled)"
3,ATAGTGTGCAGACTTGGACCCTGACCTTTCTTT,"-0.3 Bmut (0 = wild type, -1 = scrambled)"
4,ATAGTGTGCAGACTTGGACCCTGCCATTTCTTT,"-0.1 Bmut (0 = wild type, -1 = scrambled)"
5,ATAGTGTGCAGACGTGGACCCTGCCCTTTCTTT,"-0.4 Bmut (0 = wild type, -1 = scrambled)"
6,ATAGTGTGCAGACTTGTACCCTGCCCTTTCTTT,"-0.8 Bmut (0 = wild type, -1 = scrambled)"
7,ATAGTGTGCAGACTTGGACCCTGCCCTTTTTTT,"0.11 Bmut (0 = wild type, -1 = scrambled)"
8,ATAGTGTGCAGACTTGGACCCTGCCCTTTCCTT,"0.12 Bmut (0 = wild type, -1 = scrambled)"
9,ATAGTGTGCAGACCTGGACCCTGCCCTTTCTTT,"0 Bmut (0 = wild type, -1 = scrambled)"
10,ATAGTGTGCAGACTGGGACCCTGCCCTTTCTTT,"-0.3 Bmut (0 = wild type, -1 = scrambled)"
11,ATCGTGTGCAGACTTGGACCCTGCCCTTTCTTT,"-0.1 Bmut (0 = wild type, -1 = scrambled)"
12,ATAGTGTGCAGACTTGGGCCCTGCCCTTTCTTT,"0.3 Bmut (0 = wild type, -1 = scrambled)"
13,ATAGTGTGCAGACTTGGATCCTGCCCTTTCTTT,"-0.3 Bmut (0 = wild type, -1 = scrambled)"
14,ATAGTGTGCAGACTTGGACCCTGCGCTTTCTTT,"-0.4 Bmut (0 = wild type, -1 = scrambled)"
15,ATAGTGTGCAGACTAGGACCCTGCCCTTTCTTT,"0 Bmut (0 = wild type, -1 = scrambled)"
